# Values joined by “and” are separate entries in the source; they are usually repeats but may differ in a detail not shown here. Equal entries are not always repeated. Results filed as inconclusive are left out. Entries that show only a call come without a potency. Active and inactive are the calls of the source. Unless noted, calls come from the whole dose curve.
# Assays:
# [1] = target: DNA dC->dU-editing enzyme APOBEC-3G (Homo sapiens) (UniProt Q9HC16); experiment: qHTS for inhibitors of Vif-A3G interactions: Validation (AID 588379; active = well fitted curve in the direction sought with a large enough effect; an effect the other way counts as inactive or inconclusive)
# Chain of DNA dC->dU-editing enzyme APOBEC-3G (Homo sapiens) (Q9HC16 whole entry, looked up): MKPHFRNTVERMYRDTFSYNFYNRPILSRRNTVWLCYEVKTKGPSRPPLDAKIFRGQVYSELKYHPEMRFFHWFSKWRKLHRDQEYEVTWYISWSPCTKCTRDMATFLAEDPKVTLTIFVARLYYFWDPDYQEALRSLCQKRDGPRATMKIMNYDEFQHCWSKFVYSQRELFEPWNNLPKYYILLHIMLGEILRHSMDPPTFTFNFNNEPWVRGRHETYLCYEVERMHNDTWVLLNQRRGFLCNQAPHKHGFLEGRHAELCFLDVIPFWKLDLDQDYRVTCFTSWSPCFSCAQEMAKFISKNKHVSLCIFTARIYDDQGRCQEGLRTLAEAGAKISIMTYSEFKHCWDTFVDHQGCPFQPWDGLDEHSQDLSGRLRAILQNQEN
# How it was run: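 Yellow fluorescence (Ex 488, Em 500-530) of Vif-coexpressing HeLa A3G-eYFP cells, scanned by Acumen cytometer, reports blocked A3G degradation. Cells plated at 700/well overnight at 37 deg C before compound addition, then a further overnight compound incubation at 37 deg C.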
# [2] = target: Estrogen receptor (Homo sapiens) (UniProt P03372); experiment: qHTS assay for small molecule agonists of estrogen receptor alpha signaling (AID 588514); note: nearly all actives have a fitted effect of over 70% in size; note: potency is the fitted concentration of half-maximal effect
# Chain of Estrogen receptor (Homo sapiens) (P03372 whole entry, looked up): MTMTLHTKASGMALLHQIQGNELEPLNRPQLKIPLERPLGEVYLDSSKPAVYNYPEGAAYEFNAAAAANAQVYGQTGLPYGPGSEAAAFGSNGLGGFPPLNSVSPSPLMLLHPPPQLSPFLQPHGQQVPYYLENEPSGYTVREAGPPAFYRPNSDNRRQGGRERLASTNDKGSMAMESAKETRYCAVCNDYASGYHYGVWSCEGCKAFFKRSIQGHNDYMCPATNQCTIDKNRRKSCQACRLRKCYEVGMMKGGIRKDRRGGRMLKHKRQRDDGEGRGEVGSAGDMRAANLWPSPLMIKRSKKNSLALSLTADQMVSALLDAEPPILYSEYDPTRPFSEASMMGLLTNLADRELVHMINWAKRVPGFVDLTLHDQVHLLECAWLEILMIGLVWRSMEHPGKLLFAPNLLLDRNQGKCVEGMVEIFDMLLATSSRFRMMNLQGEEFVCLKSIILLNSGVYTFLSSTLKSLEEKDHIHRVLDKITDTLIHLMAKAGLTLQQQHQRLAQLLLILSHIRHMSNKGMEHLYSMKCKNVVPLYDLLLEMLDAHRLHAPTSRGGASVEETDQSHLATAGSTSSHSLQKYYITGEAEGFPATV
# How it was run: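 EC50 and efficacy came from Hill fits of beta-lactamase reporter signal (CCF4 dye, 2 h at room temperature) scaled between DMSO and 20 nM 17-beta-estradiol. Agonist mode: HEK293 ER-alpha-UAS-bla cells in charcoal/dextran-stripped serum medium, 18 h compound exposure at 37 C.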
# [3] = target: Glucocorticoid receptor (Homo sapiens) (UniProt P04150); experiment: qHTS assay for small molecule agonists of glucocorticoid receptor signaling (AID 588532; active = well fitted curve in the direction sought with a large enough effect in the signal ratio, with a control signal flat; the % refers to the signal ratio); conditions: HeLa MMTV-bla, beta-lactamase ratio, agonist, 18 h; stronger effect = higher value; percent of dexamethasone control, DMSO zero
# Chain of Glucocorticoid receptor (Homo sapiens) (P04150 whole entry, looked up): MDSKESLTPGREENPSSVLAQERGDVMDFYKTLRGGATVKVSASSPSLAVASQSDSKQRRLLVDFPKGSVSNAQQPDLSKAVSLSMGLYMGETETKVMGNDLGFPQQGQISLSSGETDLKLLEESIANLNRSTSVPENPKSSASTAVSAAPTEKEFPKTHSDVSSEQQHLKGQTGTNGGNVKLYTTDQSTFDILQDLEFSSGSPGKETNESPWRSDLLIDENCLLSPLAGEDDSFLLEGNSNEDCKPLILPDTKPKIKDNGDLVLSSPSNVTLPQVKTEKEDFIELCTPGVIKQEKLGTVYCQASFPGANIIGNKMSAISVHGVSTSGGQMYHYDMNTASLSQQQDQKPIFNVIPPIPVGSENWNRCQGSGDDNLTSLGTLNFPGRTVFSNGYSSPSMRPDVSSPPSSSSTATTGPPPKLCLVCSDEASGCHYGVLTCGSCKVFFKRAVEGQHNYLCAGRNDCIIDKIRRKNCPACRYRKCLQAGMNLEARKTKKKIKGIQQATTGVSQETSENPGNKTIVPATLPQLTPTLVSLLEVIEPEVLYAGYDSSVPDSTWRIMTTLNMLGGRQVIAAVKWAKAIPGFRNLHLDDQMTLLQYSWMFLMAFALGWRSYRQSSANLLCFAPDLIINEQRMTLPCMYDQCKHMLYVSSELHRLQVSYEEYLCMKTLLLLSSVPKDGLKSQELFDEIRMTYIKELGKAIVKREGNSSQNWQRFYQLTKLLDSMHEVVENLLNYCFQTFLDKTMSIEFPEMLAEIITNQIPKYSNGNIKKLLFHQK
# How it was run: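 Agonist-mode qHTS: GRE-driven beta-lactamase in HeLa cells exposed 18 h to titrated compounds (up to 92 uM), then CCF4 ratio read after 2 h at RT; Hill-fitted EC50, efficacy relative to 0.1 uM dexamethasone.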
# [4] = target: Estrogen receptor (Homo sapiens) (UniProt P03372); experiment: qHTS assay for small molecule antagonists of estrogen receptor alpha signaling (AID 588513; active = well fitted curve in the direction sought with a large enough effect in the signal ratio, with a control signal flat, not every such curve was filed as active; the % refers to the signal ratio)
# How it was run: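 Cells were plated at 5000/well and incubated 4 h at 37 C. Compounds were added as 1:2 dilution series, duplicates. 17-beta-estradiol (0.5nM final) was added for 18 h before CCF4 detection.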
# [5] = target: Bile acid receptor (Homo sapiens) (UniProt Q96RI1); experiment: qHTS assay for small molecule antagonists of farnesoid X receptor signaling (AID 588526)
# Chain of Bile acid receptor (Homo sapiens) (Q96RI1 whole entry, looked up): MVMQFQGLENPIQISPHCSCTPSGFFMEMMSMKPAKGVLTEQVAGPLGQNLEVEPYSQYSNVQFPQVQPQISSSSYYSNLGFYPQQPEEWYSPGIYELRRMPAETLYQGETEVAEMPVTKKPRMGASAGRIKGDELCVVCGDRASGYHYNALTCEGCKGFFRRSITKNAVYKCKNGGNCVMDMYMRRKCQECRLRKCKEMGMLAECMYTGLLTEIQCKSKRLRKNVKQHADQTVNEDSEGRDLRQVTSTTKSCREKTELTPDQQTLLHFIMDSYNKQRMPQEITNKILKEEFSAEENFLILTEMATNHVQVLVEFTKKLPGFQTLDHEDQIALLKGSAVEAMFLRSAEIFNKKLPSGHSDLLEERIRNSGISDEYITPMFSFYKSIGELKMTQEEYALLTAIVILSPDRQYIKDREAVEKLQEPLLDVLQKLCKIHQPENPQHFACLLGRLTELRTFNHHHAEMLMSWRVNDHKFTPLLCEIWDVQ
# How it was run: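 Beta-lactamase reporter antagonist mode: HEK293T FXR-UAS-bla cells, titrated compound, CDCA stimulation, 16 h 37 C, CCF4 dye 2 h RT. Data normalized to CDCA 50 uM and DMSO; Hill-fit IC50.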
# [6] = target: Glucocorticoid receptor (Homo sapiens) (UniProt P04150); experiment: qHTS assay for small molecule antagonists of glucocorticoid receptor signaling (AID 588533; active = well fitted inhibition curve with a large enough effect in the signal ratio, with a control signal flat, not every such curve was filed as active; the % refers to the signal ratio;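 note: cells stimulated with 2 nM dexamethasone as agonist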; note: potency is the fitted concentration of half-maximal effect)
# How it was run: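 Antagonist-mode qHTS: compound titrations added to GRE-bla HeLa cells, then dexamethasone 2 nM final; 18 h, 37 C. CCF4 FRET fluorescence normalized to dexamethasone and DMSO; IC50 from Hill fit.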
# [7] = qHTS assay for small molecule antagonists of peroxisome proliferator-activated receptor delta signaling (AID 588535); conditions: HEK293T PPARd-UAS-bla, beta-lactamase FRET ratio, 18 h; 460 nm channel;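 note: cells co-treated with a PPAR-delta agonist as stimulator during compound exposure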
# How it was run: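 Titrations were run on PPAR-delta-UAS-bla HEK293T cells in charcoal/dextran-stripped serum, incubated 18 h at 37 C. CCF4 fluorescence (460/530 nm) after 2 h RT; Hill equation yields IC50 and maximal response.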
# [8] = qHTS for Inhibitors of ATXN expression: Validation (AID 588378; active = well fitted curve in the direction sought with a large enough effect; an effect the other way counts as inactive or inconclusive; note: nearly all actives have a fitted effect of over 75% in size; note: potency is the fitted concentration of half-maximal effect)
# How it was run: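 Validation of ATXN2 expression inhibitors uses a cell-based luciferase fusion reporter in HEK293 cells, with 24 h compound exposure and paired viability (fluorescence) and reporter (luminescence) end-point reads.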
# [9] = target: Androgen receptor (Homo sapiens) (UniProt P10275); experiment: qHTS assay for small molecule agonists of androgen receptor signaling (AID 588515; active = well fitted curve in the direction sought with a large enough effect in the signal ratio, with a control signal flat; the % refers to the signal ratio); conditions: AR-UAS-bla HEK293, beta-lactamase ratio, agonist 16 h; stronger effect = higher value
# Chain of Androgen receptor (Homo sapiens) (P10275 whole entry, looked up): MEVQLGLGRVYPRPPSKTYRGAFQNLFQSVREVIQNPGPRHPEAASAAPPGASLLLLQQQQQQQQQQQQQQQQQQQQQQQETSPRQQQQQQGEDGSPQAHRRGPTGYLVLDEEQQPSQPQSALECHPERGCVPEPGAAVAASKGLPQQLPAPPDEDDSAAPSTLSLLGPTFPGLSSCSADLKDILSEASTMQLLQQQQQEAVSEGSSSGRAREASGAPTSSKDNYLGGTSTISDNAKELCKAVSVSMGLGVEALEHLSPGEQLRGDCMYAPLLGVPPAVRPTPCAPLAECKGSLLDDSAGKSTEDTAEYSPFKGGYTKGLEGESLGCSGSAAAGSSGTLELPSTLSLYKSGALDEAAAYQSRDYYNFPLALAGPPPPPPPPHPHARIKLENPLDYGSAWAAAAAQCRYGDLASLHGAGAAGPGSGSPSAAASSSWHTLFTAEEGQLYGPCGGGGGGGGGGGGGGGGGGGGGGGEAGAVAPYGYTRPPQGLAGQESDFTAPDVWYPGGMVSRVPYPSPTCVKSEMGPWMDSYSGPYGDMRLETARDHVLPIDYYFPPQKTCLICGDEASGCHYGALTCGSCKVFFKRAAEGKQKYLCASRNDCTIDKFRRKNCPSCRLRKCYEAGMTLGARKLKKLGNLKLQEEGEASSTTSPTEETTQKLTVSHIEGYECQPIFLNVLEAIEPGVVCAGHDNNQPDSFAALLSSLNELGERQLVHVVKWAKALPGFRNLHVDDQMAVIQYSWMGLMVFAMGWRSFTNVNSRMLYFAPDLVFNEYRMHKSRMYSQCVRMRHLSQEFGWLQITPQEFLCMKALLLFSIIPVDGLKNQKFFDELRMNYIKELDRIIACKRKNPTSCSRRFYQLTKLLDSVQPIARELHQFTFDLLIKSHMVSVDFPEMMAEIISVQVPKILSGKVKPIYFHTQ
# How it was run: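 Stimulation of an AR-responsive β-lactamase reporter in GripTite HEK293 cells was measured after 16 h compound exposure at 37 °C, via CCF4 fluorescence after 2 h RT. EC50 from Hill fits, normalized to R1881 at 30 nM.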
# [10] = target: Androgen receptor (Homo sapiens) (UniProt P10275); experiment: qHTS assay for small molecule antagonists of androgen receptor signaling (AID 588516; active = well fitted curve in the direction sought with a large enough effect in the signal ratio, with a control signal flat, not every such curve was filed as active; the % refers to the signal ratio; note: potency is the fitted concentration of half-maximal effect)
# How it was run: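 Antagonist-mode qHTS: inhibition of R1881 (10 nM)-driven beta-lactamase expression in GripTite HEK 293 cells is measured after 16 h; values are Hill-derived IC50s normalized between R1881 and DMSO wells.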
smiles,measurement,setting,value
COc1ccc2[nH]c(=O)c3c(c2c1)OC(C)(C)C=C3,outcome,[1],inactive
CC(=O)S[C@@H]1CC2=CC(=O)CC[C@]2(C)[C@H]2CC[C@@]3(C)[C@@H](CC[C@@]34CCC(=O)O4)[C@H]12,Potency,[2],inactive
same,activation,[3],-13.6% (inactive)
COc1cc(C[C@H]2C(=O)OC[C@@H]2Cc2ccc(OC)c(OC)c2)ccc1O,outcome,[1],inactive
COC(C)=O,outcome,[4],inactive
same,Potency,[2],inactive
same,outcome,[5],inactive
same,activation,[3],-4.63% (inactive)
same,Potency,[6],inactive
same,max response,[7],27.1%
CCc1ccccc1OC[C@@H](O)CN[C@H]1CCCc2ccccc21,outcome,[1],inactive
NCCCC(=O)O,Potency,[8],inactive
same,outcome,[1],inactive
CN(C)Cc1ccccc1,activation,[9],-4.67% (inactive)
same,activation,[3],-2.09% (inactive)
same,Potency,[6],inactive
same,max response,[7],-30.1%
CC(=O)C1=C(O)C=C2Oc3c(C(C)=O)c(O)c(C)c(O)c3[C@]2(C)C1=O,outcome,[1],inactive
Cc1ccc(OC[C@H](O)[C@H](C)NC(C)C)c2c1CCC2,outcome,[1],inactive
O=S(=O)(c1ccccc1)N(CC(F)(F)F)c1ccc(C(O)(C(F)(F)F)C(F)(F)F)cc1,Potency,[2],inactive
same,Potency,[10],44.7 µM (active)
same,activation,[3],3.66% (inactive)
same,Potency,[6],39.8 µM (active)
same,max response,[7],-29.6%
O=C(O)CC(O)(CC(=O)O)C(=O)O,Potency,[2],inactive
same,Potency,[6],inactive
same,max response,[7],-9.3% and -1.59% and -15.8%
CCCCCCCCCC(=O)O,activation,[9],-19.5% (inactive) and -1.38% (inactive)
same,Potency,[10],inactive
same,activation,[3],-0.446% (inactive)
same,Potency,[6],inactive
same,max response,[7],24%
CN[C@H]1CC[C@@H](c2ccc(Cl)c(Cl)c2)c2ccccc21,Potency,[8],14.1 µM (active)
CCCCCCCC/C=C\CCCCCCCC(=O)OC[C@@H](O)[C@H]1OC[C@H](O)[C@H]1O,Potency,[2],2 µM (active)
same,Potency,[6],inactive
same,max response,[7],-7.22%
CN(C)CCCn1cc(C2=C(c3c[nH]c4ccccc34)C(=O)NC2=O)c2ccccc21,outcome,[1],inactive
C=Cc1ccccc1,outcome,[4],inactive
same,Potency,[2],inactive
same,max response,[7],-7.04% and -9%
